Source: PubChem
Compounds with a hit are over-represented: about 1.1% of the library has one in this group of screens.
VACV mCherry inh – qHTS for Stage-Specific Inhibitors of Vaccinia Orthopoxvirus: mCherry Reporter Primary qHTS; Vaccinia virus mCherry reporter infection, fluorescence; Potency, µM (highest dose often 36.5 µM), without a hit: at the highest dose activity change, negative = inhibition, usual class: inhibitors; 310,000 compounds, 0.63% hits; calls by dose curve; tested in A549 cells; further: nearly all actives have a fitted effect of over 35% in size
Vaccinia Venus – qHTS for Stage-Specific Inhibitors of Vaccinia Orthopoxvirus: Venus Reporter Primary qHTS. Vaccinia virus Venus reporter expression, fluorescence. Potency, µM (titrated, usually from 36.5 µM), for the others: at the highest dose activity change, negative = inhibition, actives largely listed as inhibitors. AID 720580, 2013. 330,000 compounds, 0.46% hits; calls by dose curve; tested in A549 cells; further: nearly all actives have a fitted effect of over 30% in size
AmpC inh detg – qHTS Inhibitors of AmpC Beta-Lactamase (assay with detergent); AmpC hydrolysis of nitrocefin, absorbance 480 nm, 0.01% Triton; Potency, µM (series often up to 114 µM), without a hit: at the highest dose activity change, negative = inhibition, actives largely listed as inhibitors; 370,000 compounds, 0.041% hits;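 further: 0% = no-compound wells and -100% = no-enzyme wells; nearly all actives have a fitted effect of over 25% in size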
Target sequence (P00811 whole entry, looked up): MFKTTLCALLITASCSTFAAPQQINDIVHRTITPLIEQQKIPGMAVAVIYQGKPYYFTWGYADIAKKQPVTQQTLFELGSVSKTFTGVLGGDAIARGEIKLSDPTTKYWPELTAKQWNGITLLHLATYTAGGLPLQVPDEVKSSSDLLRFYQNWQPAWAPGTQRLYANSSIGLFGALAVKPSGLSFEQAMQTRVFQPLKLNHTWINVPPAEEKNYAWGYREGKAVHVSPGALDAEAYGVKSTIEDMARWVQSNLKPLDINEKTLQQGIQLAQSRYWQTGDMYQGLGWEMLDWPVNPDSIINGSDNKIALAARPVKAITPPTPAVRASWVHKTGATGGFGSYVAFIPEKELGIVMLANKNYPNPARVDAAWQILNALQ
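AmpC (5.3 nM in the dispensed reagent) in 20 mM phosphate pH 7.0 with 0.01% (detergent screen) or 0.0001% Triton X-100 was preincubated with compounds for 15 min at room temperature. Nitrocefin was then added from an 800 uM solution, and hydrolysis was followed at 480 nm.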
AmpC no deterg – qHTS Inhibitors of AmpC Beta-Lactamase (assay without detergent); AmpC nitrocefin hydrolysis, absorbance 480 nm, 0.0001% Triton; AID 485341, 2010; Potency, µM (doses to about 57.1 µM), inactives show top-dose activity change, negative = inhibition, usual class: inhibitors; P00811; 330,000 compounds, 0.52% hits;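 further: plate controls were no compound for no effect and no enzyme for full effect; nearly all actives have a fitted effect of over 20% in size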
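AmpC (5.3 nM in the dispensed reagent) in 20 mM phosphate pH 7.0 with 0.01% (detergent screen) or 0.0001% Triton X-100 was preincubated with compounds for 15 min at room temperature. Nitrocefin was then added from an 800 uM solution, and hydrolysis was followed at 480 nm.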
Starred values were filed as active, the others as inactive; i = inactive; ? = inconclusive; · = not tested or not shown; [ ] = dose if it differs, or a comment. Unless noted, the call rests on the fitted dose curve; in most records, active means well fitted curve in the direction sought with a large enough effect; inconclusive means small, poorly fitted or top-dose-only effect, or another doubt; inactive means no such curve, though single readings can be large; an effect the other way counts as inactive or inconclusive. Unless noted, on the % scale 0 is the no-effect control and ±100 the full control effect; potency means the concentration at half of the fitted maximal effect.

SMILES | VACV mCherry inh | Vaccinia Venus | AmpC inh detg | AmpC no deterg
CN(C)CCCNC(=O)C[C@H]1C[C@H](C(=O)N2CCOCC2)[C@@]2(CCC3CCCC3)c3[nH]c4cc(-c5ccco5)ccc4c3CCN2C1=O | ? | 12.6µM* | · | 216.1%
COc1ccccc1N1CCN(c2nc(CNC(=O)c3ccc4c(c3)OCO4)nc3ccccc23)CC1 | i | -13.6% | · | ·
Cc1cccc(C2CC(c3ccc(F)cc3)Nc3nc(N)nn32)c1 (stereo unspecified) | -7.5% | -8.5% | -8.9% | 4.4%
Cn1c(=O)c2c(SCC(=O)NCc3ccco3)nc(CC(C)(C)C)nc2n(C)c1=O | i | -21.2% | ? | 22.8%
COc1cc(C2CC(=O)Nc3cc(C)c(C)cc32)cc(OC)c1OC (stereo unspecified) | ? | -18.9% | 8.7% | 7.0%
CCS(=O)(=O)Nc1cc(C(=O)N2CCC[C@H]2CO)c2c(c1)nc(-c1ccccc1)n2C | -4.0% | -4.0% | · | ·
O=C1CCc2cc(-c3csc(-c4ccc(O)cc4)n3)ccc2N1 | -25.1% | -10.3% | · | ·
Cc1noc(N)c1C(=O)Nc1ccccc1F | i[1.46 µM] | 7.94µM* | ? | -15.6%
Nc1nc(N2CCCCC2)nc(N(c2ccccc2)c2ccccc2)n1 | -17.3% | -13.6% | ? | 0.631µM*
CCCc1nc(SCC(=O)N2CCC(Cc3ccccc3)CC2)c2c(=O)n(C)c(=O)n(C)c2n1 | -12.5% | -14.4% | ? | 3.55µM*
Cc1ccc(NCC(=O)N/N=C\c2ccc([N+](=O)[O-])o2)cc1 | 11.2µM* | ? | -7.3% | -23.0%
CCC(C)NC(=O)c1cn(CC)c2cc(N3CCN(C(=O)c4ccco4)CC3)c(F)cc2c1=O (stereo unspecified) | 5.01µM* | ? | 3.1% | 173.2%
O=C(N/N=C/c1cc(Br)ccc1OC(=O)c1ccc(Br)cc1)c1ccncc1 | 4.47µM* | ? | -2.9% | -24.1%
Cc1ccc(Cl)cc1NC(=O)C1CCCN(S(=O)(=O)c2cccc3cccnc23)C1 (stereo unspecified) | -17.0% | -24.3% | -8.5% | ·
CC(C)=CCCC1(C)C=Cc2c(O)c3c(c(CC=C(C)C)c2O1)OC12C(=CCCC1C(C)(C)O[C@@]2(C/C=C(\C)C(=O)O)C(=O)O)C3=O (stereo partly specified) | i | -22.3% | · | ·
CC(C)C(NS(C)(=O)=O)c1nnc2n1CCN(Cc1ccc(C#CC(C)(C)O)cc1)CC2 (stereo unspecified) | -13.2% | -3.1% | · | ·
Cc1ccc(C(=O)OCC(=O)c2c[nH]c3ccccc23)cc1S(=O)(=O)N1CCCCC1 | -5.5% | -16.2% | -13.1% | 15.8µM*
Nc1ccc(C(=O)N/N=C/c2cn(Cc3ccc(F)cc3)c3ccccc23)cc1 | -12.1% | -12.7% | -12.6% | -39.9%
COc1ccc(NC(=O)/C(Cl)=C(/Cl)S(=O)Cc2ccccc2)cn1 (stereo unspecified) | 7.08µM* | 8.91µM* | -5.6% | -7.4%
C=CCC[C@H](Cc1ccc(F)cc1)C(=O)OC[C@H](Cc1c[nH]c2ccccc12)NC(=O)[C@@H](CC=C)CC(=O)N[C@H](CO)Cc1ccccc1 | -28.7% | 11.2µM* | · | 104.9%
Cc1cccc(OCCCC(=O)NC(C)C)c1 | · | 11.2µM* | 6.1% | -9.9%
Cc1ccc(/C=C/C(=O)Nc2ccc([N+](=O)[O-])cc2)o1 | ? | -25.5% | 1.2% | -22.3%
COc1cc(/C=N/NC(=O)CCn2cnc(-c3ccccc3)c2-c2ccccc2)ccc1O | 8.91µM* | ? | -7.8% | -18.8%
NC(=S)N/N=C/c1ccccc1OCCSc1ccc(Cl)cc1 | 0.0891µM* | 0.316µM* | -2.5% | -16.2%
COc1ccccc1C(=O)NCC(=O)N/N=C/c1cc(Br)ccc1OCc1ccccc1 | -11.7% | -15.2% | 1.9% | 25.1µM*
SMILES | VACV mCherry inh | Vaccinia Venus | AmpC inh detg | AmpC no deterg
CCC(=O)Nc1sc2c(c1C(N)=O)CCN(C(C)=O)C2 | -23.1% | -7.9% | ? | -2.3%
Cc1sc(NC(=O)c2ccccc2)c(C#N)c1-c1ccccc1 | -21.5% | -14.2% | -14.2% | 25.1µM*
CN1N/C(=C\c2ccccc2)N=C2C(=O)N(C)C(=O)N=C21 | 7.94µM* | 8.91µM* | · | ·
CCOc1ccccc1NC(=O)CSc1ccc(-c2ccco2)nn1 | -24.3% | -15.8% | 0.4% | 31.6µM*
COc1ccc(NC(=O)CSc2nc(SC)ns2)cc1 | 11.2µM* | ? | 1.3% | -28.5%
CCS(=O)(=O)Nc1cc(C(=O)N2CCCN(C=O)CC2)c2c(c1)nc(-c1ccccc1)n2C | i | -14.7% | · | ·
CC(/C=N/NC(=O)c1nnn(-c2nonc2N)c1CN(C)C)=C\c1ccco1 | -16.4% | -12.1% | 3.4% | 6.8%
CSc1ccc(C=NNc2ccc(S(=O)(=O)Nc3ccccc3C(=O)O)cc2[N+](=O)[O-])cc1 | i | -9.9% | · | -35.3%
CCN(CC)S(=O)(=O)c1ccc(C)c(NC(=O)CNc2cccc(S(=O)(=O)N3CCCC3)c2)c1 | -11.8% | -27.2% | 0.0% | -28.5%
CSc1nccc(-c2cc(Cl)c3c(c2)CC(CNC(=O)c2nonc2C)O3)n1 (stereo unspecified) | -2.0% | -22.3% | · | ·
CCCc1nc(SCC(=O)N2CCCc3ccccc32)c2c(=O)n(C)c(=O)n(C)c2n1 | -2.7% | -27.7% | -3.7% | 39.8µM*
COc1ccc(-c2cccc(-c3cc(=O)oc4cc(OC)cc(OC)c34)c2)cc1 | ? | ? | · | -12.9%
CC(=O)OC1CCC2(C)C(CCC3C4CC=C(C(C)=O)C4(C)OC(=O)CC32)C1 (stereo unspecified) | ? | 11.2µM* | · | ·
Cn1c(=O)c2c(SCC(=O)N3CCCc4ccccc43)nc(CC(C)(C)C)nc2n(C)c1=O | ? | 11.2µM* | ? | -32.8%
CCN1CCN(C(=O)c2cnn3c(C(F)F)cc(-c4ccc(C)cc4)nc23)CC1 | · | · | -0.6% | 87.2%
C#CCOc1ccccc1/C=N/NC(=O)c1ccccc1OCc1ccccc1 | · | · | -9.1% | 20µM*
COC(=O)c1ccc(CSc2nc3ccc(Cl)cc3[nH]2)o1 | · | -16.0% | -3.6% | -31.0%
CC(=NNc1nc2ccccc2o1)c1ncccn1 | 0.708µM* | ? | · | ·
CCN(CC)C(=O)C1CCCN(C/C=C/c2ccccc2)C1 (stereo unspecified) | · | · | 0.3% | 0.282µM*
CC(=NNc1nc2ccccc2s1)c1ncccn1 | 1µM* | 19.2% | · | ·
CC(C)[C@H](N)C(=O)N[C@H]1CCC2C3CC=C4C[C@@H](O)CC[C@]4(C)C3CC[C@@]21C (stereo partly specified) | ? | 12.6µM* | · | ·
O=[N+]([O-])c1ccc(NC(=S)NCCc2ccc(Cl)cc2)cc1 | ? | 11.2µM* | 0.3% | 0.141µM*
